Consider 7 sequences from paper PMC11006913.

What all share (assay): PBM; 200 nM protein, PBS
What all share (details): dsDNA, one strand shown

Test [1] concerns the target HOXB9 (Homo sapiens, UniProt P17482 171-250, T197M).
Test [2] deals with HOXC9 (Homo sapiens, UniProt P31274 178-260, K195R).
A further test has as its target T1, VENTX (Homo sapiens, UniProt O95231 78-163).
T1 sequence: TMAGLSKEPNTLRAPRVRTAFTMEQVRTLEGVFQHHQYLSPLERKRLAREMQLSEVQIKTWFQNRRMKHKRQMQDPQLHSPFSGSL

The target in test [3] is HOXA7 (Homo sapiens, UniProt P31268 116-202).
HOXA7 (Homo sapiens, UniProt P31268 116-202), sequence (P31268 116-202): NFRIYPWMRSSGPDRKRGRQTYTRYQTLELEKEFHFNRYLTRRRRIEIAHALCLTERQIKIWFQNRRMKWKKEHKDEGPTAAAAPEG
Test [4] addresses HOXC10 (Homo sapiens, UniProt Q9NYD6 254-340).
In test [5] the target is T2, PAX4 (Homo sapiens, UniProt O43316 9-242).
T2 sequence: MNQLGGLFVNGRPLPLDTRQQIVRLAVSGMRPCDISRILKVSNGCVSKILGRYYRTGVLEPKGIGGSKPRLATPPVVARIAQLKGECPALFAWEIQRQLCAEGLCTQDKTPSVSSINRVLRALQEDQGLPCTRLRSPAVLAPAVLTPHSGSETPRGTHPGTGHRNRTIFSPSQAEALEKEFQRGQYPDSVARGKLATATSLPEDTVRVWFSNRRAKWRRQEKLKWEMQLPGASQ

Test [6] concerns the target HOXB6 (Homo sapiens, UniProt P17509 132-218, K202E).
In test [7] the target is HOXB9 (Homo sapiens, UniProt P17482 171-250).
HOXB9 (Homo sapiens, UniProt P17482 171-250), sequence (P17482 171-250): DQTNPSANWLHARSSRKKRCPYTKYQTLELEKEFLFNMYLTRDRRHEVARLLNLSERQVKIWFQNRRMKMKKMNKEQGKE
Test [8] has as its target HOXC9 (Homo sapiens, UniProt P31274 178-260).
For test [9], the target named is HOXC9 (Homo sapiens, UniProt P31274 178-260, R193K).
HOXC9 (Homo sapiens, UniProt P31274 178-260, R193K), sequence (P31274 178-260 R193K): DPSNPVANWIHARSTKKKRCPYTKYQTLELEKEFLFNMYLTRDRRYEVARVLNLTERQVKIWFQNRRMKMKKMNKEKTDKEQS
The target of test [10] is HOXA2 (Homo sapiens, UniProt O43364 129-215, R185K).
HOXA2 (Homo sapiens, UniProt O43364 129-215, R185K), sequence (O43364 129-215 R185K): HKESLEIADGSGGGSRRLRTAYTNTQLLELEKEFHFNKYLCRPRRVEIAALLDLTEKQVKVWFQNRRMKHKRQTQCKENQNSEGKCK
Test [11] deals with HOXC10 (Homo sapiens, UniProt Q9NYD6 254-340, K271E).
HOXC10 (Homo sapiens, UniProt Q9NYD6 254-340, K271E), sequence (Q9NYD6 254-340 K271E): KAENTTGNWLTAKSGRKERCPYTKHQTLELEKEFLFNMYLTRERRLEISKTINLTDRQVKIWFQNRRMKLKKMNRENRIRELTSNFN
The target in another test is VAX1 (Homo sapiens, UniProt Q5SQQ9 86-172).
VAX1, sequence (Q5SQQ9 86-172): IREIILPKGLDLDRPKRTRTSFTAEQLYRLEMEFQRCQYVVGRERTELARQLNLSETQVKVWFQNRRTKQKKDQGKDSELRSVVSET
The target of test [12] is HOXB9 (Homo sapiens, UniProt P17482 171-250, R186Q).
HOXB9 (Homo sapiens, UniProt P17482 171-250, R186Q), sequence (P17482 171-250 R186Q): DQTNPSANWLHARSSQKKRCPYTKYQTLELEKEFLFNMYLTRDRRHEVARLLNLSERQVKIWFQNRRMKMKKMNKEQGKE
Test [13] has as its target HOXC9 (Homo sapiens, UniProt P31274 178-260, R222W).
Test [14] addresses T3, PAX4 (Homo sapiens, UniProt O43316 9-242, R227W).
T3 sequence: T2 sequence with R219W

The target in test [15] is HOXA2 (Homo sapiens, UniProt O43364 129-215, Y150S).
HOXA2 (Homo sapiens, UniProt O43364 129-215, Y150S), sequence (O43364 129-215 Y150S): as the sequence (O43364 129-215 R185K) above, with Y22S, K57R counted along it
The target in test [16] is HOXA7 (Homo sapiens, UniProt P31268 116-202, W177C).
HOXA7 (Homo sapiens, UniProt P31268 116-202, W177C), sequence (P31268 116-202 W177C): as the sequence (P31268 116-202) above, with W62C counted along it
The target of test [17] is HOXA2 (Homo sapiens, UniProt O43364 129-215).
HOXA2 (Homo sapiens, UniProt O43364 129-215), sequence (O43364 129-215): as the sequence (O43364 129-215 R185K) above, with K57R counted along it
The target of test [18] is HOXB6 (Homo sapiens, UniProt P17509 132-218).
HOXB6 (Homo sapiens, UniProt P17509 132-218), sequence (P17509 132-218): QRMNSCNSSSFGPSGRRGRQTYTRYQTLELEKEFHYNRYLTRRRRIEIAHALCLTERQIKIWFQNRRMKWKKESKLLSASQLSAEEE

Residue numbers refer to the chain shown, from its start.

HOXC9 (Homo sapiens, UniProt P31274 178-260, K195R), sequence (P31274 178-260 K195R): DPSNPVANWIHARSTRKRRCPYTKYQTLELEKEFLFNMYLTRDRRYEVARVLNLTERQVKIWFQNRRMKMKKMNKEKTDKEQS
HOXC9 (Homo sapiens, UniProt P31274 178-260, R222W), sequence (P31274 178-260 R222W): as the sequence (P31274 178-260 R193K) above, with K16R, R45W counted along it
HOXB9 (Homo sapiens, UniProt P17482 171-250, T197M), sequence (P17482 171-250 T197M): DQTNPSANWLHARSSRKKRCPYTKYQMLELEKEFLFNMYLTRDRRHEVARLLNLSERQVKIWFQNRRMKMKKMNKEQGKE
HOXC9 (Homo sapiens, UniProt P31274 178-260), sequence (P31274 178-260): as the sequence (P31274 178-260 R193K) above, with K16R counted along it
HOXB6 (Homo sapiens, UniProt P17509 132-218, K202E), sequence (P17509 132-218 K202E): as the sequence (P17509 132-218) above, with K71E counted along it
HOXC10 (Homo sapiens, UniProt Q9NYD6 254-340), sequence (Q9NYD6 254-340): as the sequence (Q9NYD6 254-340 K271E) above, with E18K counted along it

Consider AGTAATTA, for which the binding signal was 10.6 upbm affinity estimate (log intensity, higher = more binding, comparable within an allelic series) in the test with HOXB9 [1]; 13.1 upbm affinity estimate (log intensity, higher = more binding, comparable within an allelic series) with HOXC9 [2]; 13 upbm affinity estimate (log intensity, higher = more binding, comparable within an allelic series) in the test with VENTX; 12.3 upbm affinity estimate (log intensity, higher = more binding, comparable within an allelic series) with HOXA7 [3]; 12.3 upbm affinity estimate (log intensity, higher = more binding, comparable within an allelic series) with HOXC10 [4]; 12.5 upbm affinity estimate (log intensity, higher = more binding, comparable within an allelic series) with PAX4 [5]. For the same sequence, the binding signal with HOXB6 [6] was 10.3 upbm affinity estimate (log intensity, higher = more binding, comparable within an allelic series); in the test with HOXB9 [7] it was 12.3 upbm affinity estimate (log intensity, higher = more binding, comparable within an allelic series); with HOXC9 [8], 13 upbm affinity estimate (log intensity, higher = more binding, comparable within an allelic series); with HOXC9 [9], 13 upbm affinity estimate (log intensity, higher = more binding, comparable within an allelic series); with HOXA2 [10] it was 14 upbm affinity estimate (log intensity, higher = more binding, comparable within an allelic series); in the test with HOXC10 [11], 12.5 upbm affinity estimate (log intensity, higher = more binding, comparable within an allelic series). The binding signal is 13.8 upbm affinity estimate (log intensity, higher = more binding, comparable within an allelic series) with VAX1; 12.1 upbm affinity estimate (log intensity, higher = more binding, comparable within an allelic series) with HOXB9 [12]; 11.1 upbm affinity estimate (log intensity, higher = more binding, comparable within an allelic series) with HOXC9 [13]; 11.1 upbm affinity estimate (log intensity, higher = more binding, comparable within an allelic series) in the test with PAX4 [14]; 11.1 upbm affinity estimate (log intensity, higher = more binding, comparable within an allelic series) with HOXA2 [15]; 8.88 upbm affinity estimate (log intensity, higher = more binding, comparable within an allelic series) with HOXA7 [16]. Moreover, the binding signal was 13.3 upbm affinity estimate (log intensity, higher = more binding, comparable within an allelic series) in the test with HOXA2 [17] and 12.7 upbm affinity estimate (log intensity, higher = more binding, comparable within an allelic series) with HOXB6 [18].

Turning to AATTAATA, the binding signal with HOXB9 [1] was 10.3 upbm affinity estimate (log intensity, higher = more binding, comparable within an allelic series); with HOXC9 [2] it was 12.8 upbm affinity estimate (log intensity, higher = more binding, comparable within an allelic series); in the test with VENTX, 12.3 upbm affinity estimate (log intensity, higher = more binding, comparable within an allelic series); with HOXA7 [3], 11.7 upbm affinity estimate (log intensity, higher = more binding, comparable within an allelic series); in the test with HOXC10 [4] it was 12.2 upbm affinity estimate (log intensity, higher = more binding, comparable within an allelic series); with PAX4 [5], 12.5 upbm affinity estimate (log intensity, higher = more binding, comparable within an allelic series). Further, the binding signal with HOXB6 [6] is 10.2 upbm affinity estimate (log intensity, higher = more binding, comparable within an allelic series); in the test with HOXB9 [7], 12 upbm affinity estimate (log intensity, higher = more binding, comparable within an allelic series); with HOXC9 [8], 12.7 upbm affinity estimate (log intensity, higher = more binding, comparable within an allelic series); in the test with HOXC9 [9], 12.7 upbm affinity estimate (log intensity, higher = more binding, comparable within an allelic series); in the test with HOXA2 [10], 13.1 upbm affinity estimate (log intensity, higher = more binding, comparable within an allelic series); in the test with HOXC10 [11], 12 upbm affinity estimate (log intensity, higher = more binding, comparable within an allelic series). For the same sequence, the binding signal with VAX1 was 12.9 upbm affinity estimate (log intensity, higher = more binding, comparable within an allelic series); with HOXB9 [12], 11.8 upbm affinity estimate (log intensity, higher = more binding, comparable within an allelic series); with HOXC9 [13] it was 11.3 upbm affinity estimate (log intensity, higher = more binding, comparable within an allelic series); with PAX4 [14], 11.2 upbm affinity estimate (log intensity, higher = more binding, comparable within an allelic series); in the test with HOXA2 [15] it was 11.1 upbm affinity estimate (log intensity, higher = more binding, comparable within an allelic series); with HOXA7 [16], 8.99 upbm affinity estimate (log intensity, higher = more binding, comparable within an allelic series). Besides, the binding signal with HOXA2 [17] is 12.1 upbm affinity estimate (log intensity, higher = more binding, comparable within an allelic series); in the test with HOXB6 [18] it was 12.1 upbm affinity estimate (log intensity, higher = more binding, comparable within an allelic series).

As to AATTAATC, the binding signal is 10 upbm affinity estimate (log intensity, higher = more binding, comparable within an allelic series) with HOXB9 [1]; 12.3 upbm affinity estimate (log intensity, higher = more binding, comparable within an allelic series) with VENTX; 11.3 upbm affinity estimate (log intensity, higher = more binding, comparable within an allelic series) with HOXA7 [3]; 12.4 upbm affinity estimate (log intensity, higher = more binding, comparable within an allelic series) with PAX4 [5]; 10 upbm affinity estimate (log intensity, higher = more binding, comparable within an allelic series) with HOXB6 [6]; 11 upbm affinity estimate (log intensity, higher = more binding, comparable within an allelic series) in the test with PAX4 [14]. In addition, the binding signal with HOXA7 [16] was 8.73 upbm affinity estimate (log intensity, higher = more binding, comparable within an allelic series); in the test with HOXB6 [18], 11.6 upbm affinity estimate (log intensity, higher = more binding, comparable within an allelic series).

On to AACAATTA, for which the binding signal with HOXA7 [3] is 11.2 upbm affinity estimate (log intensity, higher = more binding, comparable within an allelic series); with HOXB6 [6] it was 10 upbm affinity estimate (log intensity, higher = more binding, comparable within an allelic series); in the test with HOXA7 [16] it was 8.96 upbm affinity estimate (log intensity, higher = more binding, comparable within an allelic series).

For GGCAGGCC, the binding signal is 9.17 upbm affinity estimate (log intensity, higher = more binding, comparable within an allelic series) with PAX4 [5] and 9.12 upbm affinity estimate (log intensity, higher = more binding, comparable within an allelic series) with PAX4 [14].

GTCAATTA: the binding signal is 11.9 upbm affinity estimate (log intensity, higher = more binding, comparable within an allelic series) in the test with HOXC9 [2]; 9.73 upbm affinity estimate (log intensity, higher = more binding, comparable within an allelic series) with HOXB6 [6]; 12 upbm affinity estimate (log intensity, higher = more binding, comparable within an allelic series) with HOXC9 [8]; 11.9 upbm affinity estimate (log intensity, higher = more binding, comparable within an allelic series) in the test with HOXC9 [9]; 13.2 upbm affinity estimate (log intensity, higher = more binding, comparable within an allelic series) in the test with HOXA2 [10]; 13.3 upbm affinity estimate (log intensity, higher = more binding, comparable within an allelic series) with VAX1. Moreover, the binding signal with HOXC9 [13] is 10.7 upbm affinity estimate (log intensity, higher = more binding, comparable within an allelic series); in the test with HOXA2 [15], 10.7 upbm affinity estimate (log intensity, higher = more binding, comparable within an allelic series); with HOXA2 [17], 12.3 upbm affinity estimate (log intensity, higher = more binding, comparable within an allelic series); with HOXB6 [18], 11.7 upbm affinity estimate (log intensity, higher = more binding, comparable within an allelic series).

Consider ATAATTAG, for which the binding signal was 10.2 upbm affinity estimate (log intensity, higher = more binding, comparable within an allelic series) with HOXB9 [1]; 12.9 upbm affinity estimate (log intensity, higher = more binding, comparable within an allelic series) with VENTX; 11.8 upbm affinity estimate (log intensity, higher = more binding, comparable within an allelic series) in the test with HOXA7 [3]; 12.7 upbm affinity estimate (log intensity, higher = more binding, comparable within an allelic series) with PAX4 [5]; 10.1 upbm affinity estimate (log intensity, higher = more binding, comparable within an allelic series) in the test with HOXB6 [6]; 13.8 upbm affinity estimate (log intensity, higher = more binding, comparable within an allelic series) with HOXA2 [10]. In addition, the binding signal with HOXC10 [11] is 11.8 upbm affinity estimate (log intensity, higher = more binding, comparable within an allelic series); with VAX1, 13.8 upbm affinity estimate (log intensity, higher = more binding, comparable within an allelic series); with PAX4 [14], 11.3 upbm affinity estimate (log intensity, higher = more binding, comparable within an allelic series); in the test with HOXA2 [15], 11 upbm affinity estimate (log intensity, higher = more binding, comparable within an allelic series); in the test with HOXA7 [16] it was 9.08 upbm affinity estimate (log intensity, higher = more binding, comparable within an allelic series); with HOXA2 [17], 13.1 upbm affinity estimate (log intensity, higher = more binding, comparable within an allelic series). Besides, in the test with HOXB6 [18], the binding signal is 12.2 upbm affinity estimate (log intensity, higher = more binding, comparable within an allelic series).
